# About 18,000 (4.4%) of roughly 410,000 compounds were called active. Not shown: some 7% with an inconclusive outcome. The sample holds actives, similar compounds and a random draw of the others, so the mix is not that of the screen. Values without a mark were called inactive. No stated cut-off is given here; in the data, active means activity change below about -60%; inconclusive means no clear call, values can overlap the other calls; inactive means above about -39%.
# Assay: qHTS Assay for inhibitors of the human cytomegalovirus (HCMV)
# Details: HFF cells, HCMV-luciferase reporter, 72 h; at 57.5 µM; hits give low values
# Summary of the method: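 Two-dose cell screen: HFF monolayers treated with compounds and infected with luciferase-expressing HCMV at 1 PFU/cell, 72 h at 37C, then lysed for luciferase measurement.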
# On the % scale 0 is the no-effect control and ±100 the full control effect.
row,SMILES,"activity change, negative = inhibition"
1,CCCOc1ccc(Cl)cc1Nc1nc(NCCO)nc(N2CCCC2)n1,14.9%
2,CC(=O)c1ccc(N2CCN(C(=O)c3ccc4nc[nH]c4c3)CC2)cc1,-12%
3,CN(CC(=O)Nc1ccc(C(N)=O)cc1)S(=O)(=O)c1ccc2c(c1)OCCO2,21.6%
4,CC(C)c1nc2sc3c(c2c(=O)n1N)CC(C)(C)OC3,-18.9%
5,CN(C(=O)c1c(Cl)cnn1C)C12CC3CC(CC(C3)C1)C2,-18.8%
6,CCCN(C(=O)Cn1cc(S(=O)(=O)N2CCN(c3ccccc3F)CC2)c2ccccc2c1=O)c1cccc(C)c1,-13.9%
7,Cc1ccc2nc3c(cc(C(=O)NC4CCCCC4)c(=N)n3C(C)C)c(=O)n2c1,-12.2%
8,CCOC(=O)C1CCCN(S(=O)(=O)c2cc(-c3cc(C)no3)ccc2OC)C1 (stereo not given),-10%
9,CCC(=O)Nc1nc2ccccc2n1Cc1ccccc1C,-81.6% (active)
10,NC1=NC(=O)C(Cc2cccc(Cl)c2)S1 (stereo not given),4.67%
11,C=CCNc1nc(N)c([N+](=O)[O-])c(NC2CCCCC2)n1,-9.3%
12,Cc1c(Cl)c([N+](=O)[O-])nn1CCCC(=O)NC(C)c1ccccc1 (stereo not given),46.9%
13,Cc1cc(C)n(-c2nnc(N3CCN(c4ccccc4)CC3)nn2)n1,-11.6%
14,CCN(CCCNC(=O)Cn1ncc2c([nH]c3ccccc32)c1=O)c1cccc(C)c1,19.5%
15,Cc1ccccc1NC(=O)c1cc2c([nH]c1=O)CC(C)(C)CC2=O,43%
16,O=C(Nc1ccccc1Cl)/C(Cl)=C(\Cl)S(=O)c1ccccc1 (stereo not given),-100% (active)
17,COC(=O)C[C@@H]1C=C[C@@H](NC(=O)c2cccnc2)[C@@H](CO)O1,-9.71%
18,Cc1ccc2oc(=O)c3cnn(CC(=O)N4CCN(c5cccc(Cl)c5)CC4)c3c2c1,-2.47%
19,Cc1cccc(CC(=O)Nc2cccc(-c3cn4cccnc4n3)c2)c1,10%
20,CCOC(=O)c1cccc(NC(=O)Cn2cnc3nc4c(cc3c2=O)CCCC4)c1,4.14%
21,Cc1ccc(S(=O)(=O)c2nc(-c3ccco3)oc2SCC(=O)Nc2ccc(F)cc2)cc1,1.94%
22,CCOc1ccc(NS(=O)(=O)c2ccc(N)cc2)nn1,-10.2%

row,SMILES,"activity change, negative = inhibition"
1,Cn1c(=O)n(Cc2c(F)cccc2Cl)c(=O)c2c1nc1n2CCN1c1ccc(F)cc1,17.8%
2,COC(=O)c1ccc(NC(=O)CN(c2ccc(C)cc2)S(=O)(=O)c2c(C)n[nH]c2C)cc1,30%
3,Cc1ccc(S(=O)(=O)N(C)C)cc1NC(=O)COC(=O)c1c(C)noc1C,-108% (active)
4,O=C(Cc1ccccc1Cl)N1CCOCC1,-27.3%
5,Cc1cc(F)ccc1S(=O)(=O)Nc1ccc(C(=O)N(C)Cc2ccco2)cc1,-17.3%
6,Cc1ccc2nc(C)c3c(c2c1)N(c1ccccc1)CC3,-71.1% (active)
7,COc1ccc(-c2nnc(SCC(=O)Nc3ccc(C(C)C)cc3)nc2-c2ccc(OC)c(OC)c2)cc1OC,2%
8,CCOc1ccc(NC(=O)Cn2c(C)ccc(C#N)c2=O)cc1,-3.22%
9,CC1(C)CC(=O)C=C(c2ccc3ncccc3c2)C1,-83.3% (active)
10,CCOc1ccc(CNC(=O)C2CCCN(c3nnc(C)c4c(C)n(-c5ccccc5)nc34)C2)cc1 (stereo not given),-67.7% (active)
11,Cc1ccc(C(CC(=O)O)Nc2nc(N3CCCCC3)nc(N3CCCCC3)n2)cc1 (stereo not given),-10.1%
12,CN(C(=O)c1ccc2c(c1)N(Cc1cccc(Cl)c1)C(=O)c1ccccc1S2=O)C1CCCCC1 (stereo not given),-63.4% (active)
13,Cn1cc(C(=O)NCc2ccccc2F)cn1,3.61%
14,NNc1cccc(C=Cc2ccccc2)cc1=O,34%
15,COCCn1cnnc1SCC(=O)Nc1cccc(S(=O)(=O)N2CCCCC2)c1,-23.6%
16,Cc1nc(N)sc1-c1ccccc1,-23.6%
17,COc1ccc(Cl)cc1CSc1ncn[nH]1,-63.2% (active)
18,O=[N+]([O-])c1cnc2ccc3ccccc3c2c1,-96.3% (active)
19,Cc1nc2ccn(Cc3cccnc3)c(=O)c2cc1C(=O)N1CCN(c2ccccc2F)CC1,10.9%
20,Cc1c(CCNC(=O)c2ccc(C(F)(F)F)cc2)sc2nc(-c3ccc(F)cc3)nn12,33.8%
21,CS(=O)(=O)N(CC(=O)NCc1ccco1)c1ccc2c(c1)OCO2,-9.98%
22,O=C(Cn1nc(Cc2cccnc2)c2ccccc2c1=O)NCC1CCCO1 (stereo not given),-1.61%

row,SMILES,"activity change, negative = inhibition"
1,Cn1c(-c2sc3cc(C(F)(F)F)cnc3c2-c2ccccc2)n[nH]c1=S,18.8%
2,CC(C)(C)OC(=O)NNc1c2ccccc2nc2ccccc12,-89.2% (active)
3,CC1=NN(C(=O)CCCc2ccccc2)C(O)(C(F)(F)F)C1 (stereo not given),-24.1%
4,Cc1nc2nc(SCC(=O)N(Cc3ccccc3)C(C)C)nn2c(C)c1Cc1ccccc1Cl,-0.509%
5,Cc1ccsc1C1C(C#N)=C(N)OC2=C1C(=O)CC(C)C2 (stereo not given),68.7%
6,COc1ccccc1NC1=NC(c2ccc(Cl)cc2)N=C(N)N1 (stereo not given),-75.4% (active)
7,Nc1ncc(S(=O)(=O)Nc2ccc(OC(F)(F)F)cc2)cn1,4.7%
8,CC(C)(C)C(=O)c1c(N)[nH]c(C(=O)c2ccccc2)c1-c1ccc(F)cc1,-5.27%
9,CCOC(=O)c1c(N)n(-c2cccc(C)c2C)c2nc3ccccc3nc12,3.84%
10,CC1CN(C(=S)Nc2ccc(S(N)(=O)=O)cc2)CC(C)O1 (stereo not given),70.7%
11,CC(C)(c1ccccc1)c1ccc(OCCN)cc1,-107% (active)
12,COc1cc(-c2noc(-c3ccc(N4CCCC4)c([N+](=O)[O-])c3)n2)cc(OC)c1OC,-6.79%
13,COc1ccc(-c2cc(C(F)(F)F)nc(SCC(=O)N(C)Cc3ccccc3)n2)cc1OC,-16.1%
14,CCN1N=C(c2ccccc2)CCC1=O,-24.2%
15,O=C(CCc1nc(CN2CCN(S(=O)(=O)c3ccc(Br)cc3)CC2)no1)N1CCCCC1,20.2%
16,CCOC(=O)c1cnc2c(C)cc(Cl)cc2c1NCCc1ccc(OC)c(OC)c1,-5.49%
17,NS(=O)(=O)c1ccc(NC(=O)COc2ccc(S(=O)(=O)NC3CCCCC3)cc2)cc1,15.5%
18,O=C(O)/C(=C/c1cccnc1)NC(=O)c1ccccc1,6.75%
19,Cc1cc(C(=O)NNC(=O)CCC2CCCCC2)c(C)o1,-17%
20,CC1=CC(C)(C)NC(=S)N1NC(=O)c1ccccc1Cl,38.2%
21,Cc1oc2ccc(O)c(CN3CCC(C)CC3)c2c1C(=O)Nc1ccccc1,-68.4% (active)
22,Fc1ccc(-c2nc(Nc3cccc(Cl)c3)nc3c2COc2ccccc2-3)cc1,-30.5%

row,SMILES,"activity change, negative = inhibition"
1,COc1cc(Cl)c(C)cc1NC(=O)COC(=O)c1cc(SC)ccc1Cl,4.92%
2,O=S(=O)(c1ccc2nc(N3CCN(c4cccc(Cl)c4)CC3)ccc2c1)N1CCCCC1,6.51%
3,COc1ccccc1CNC(=O)C(Cc1ccccc1)NS(=O)(=O)c1ccc2c(c1)oc(=O)n2C (stereo not given),5.72%
4,CCCCOc1ccc(Cl)cc1CSc1nncn1N,-20.2%
5,Cc1cccc(C)c1NC(=O)CNC(=O)c1ccc(N2CCOCC2)c([N+](=O)[O-])c1,25.4%
6,CC(C)Cn1c(=O)c2ccccc2n2c(-c3cccc(Cl)c3)nnc12,2.19%
7,COCCCn1c(C(=O)NC2CCCCC2)cc2c(=O)n3cccc(C)c3nc21,1.95%
8,COc1ccc(-c2noc(CCC(=O)N(C)c3ccccc3C)n2)cc1,-35.9%
9,CCCc1nn2c(=O)cc(CSCC(=O)Nc3cccc(C)c3)nc2s1,2.89%
10,Cn1cnnc1Sc1ccc(CN2CCN(C3CCCC3)C(CCO)C2)o1 (stereo not given),-68.7% (active)
11,COc1ccccc1C(=O)Nn1c(-c2cccs2)nc2ccccc2c1=O,-71.7% (active)
12,Cc1ccccc1Cn1nc(C)c(NC(=O)C(F)(F)F)c1C,-69.7% (active)
13,COc1ccc(CN2C(=O)CC(Cc3ccc(C)cc3)C2=O)cc1OC (stereo not given),-12.9%
14,Cc1ncsc1CCCl,-26.8%
15,COc1ccc(NC(=O)CN2CCCN(Cc3ccccc3)S2(=O)=O)cc1,0%
16,CCOc1ccc(NC(=O)Cn2cc(C(=O)c3ccc(C)cc3)c(=O)c3cc4c(cc32)OCCO4)cc1,11.7%
17,Cc1ccc(C)n1-c1nnc(N2CCC(C(=O)NCc3ccc(F)cc3)CC2)s1,29.6%
18,CC(=O)Nc1ccc(NC(=O)CSc2nnc(C3CC3)n2-c2ccccc2)cc1,0%
19,Cc1c(C)n(Cc2ccc(Cl)cc2)c2ccc(C(=O)NCCc3ccc(S(N)(=O)=O)cc3)cc12,0%
